Screening data: PubChem, Sanford-Burnham Center for Chemical Genomics
MPTP block: permeability transition pore inhibition. isolated mouse mitochondria, Ca2+ swelling absorbance, 30 min. inhibition, % at 10 µM. 360,000 tested, 1.4% active. AID 602449;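 active means inhibition of 50% or more, scaled per plate between neutral and stimulator controls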;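 further: 0% = DMSO wells given calcium and 100% = 1 mM EGTA wells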
TAG inh: triacylglycerol accumulation inhibition. H9c2 cells, Nile Red lipid (TAG) fluorescence; cells loaded with 200 µM oleic acid. 230,000 tested, 0.66% active. inhibition, % at 12.5 µM;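 active means pattern-corrected inhibition of lipid staining of at least 50% with the nuclear-stain viability signal not falling by more than 50%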;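 further: 0% = DMSO wells and 100% = triacsin C control wells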
NadD inh: inhibitors of Staphylococcus aureus NadD; inhibition, % at 20 µM; AID 602399; purified NadD enzyme, colorimetric absorbance read-out; 360,000 tested, 0.78% active; in the data active means inhibition above about 26%
aDG glyco up: alpha-DG glycosylation activation; Pro5-aDG cells, alpha-DG glycosylation AlphaScreen (IIH6); 0% Pro5, 100% B10-LARGE cell signal; activation, % at 10 µM; 360,000 tested, 0.22% active;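 active means activation of at least 8% versus controls, or a plate z-score of at least 8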;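 further: Pro5 are CHO cells carrying HIG-tagged alpha-DG that lacks glycosylation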
Rh123 counter: membrane potential counter-screen of mitochondrial pore inhibitors. isolated mitochondria, Rhodamine 123 fluorescence. shares compounds with MPTP block. AID 624504. 5,000 tested, 78% active. inhibition, % at 10 µM; in the data active means inhibition above about 22%;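 further: 0% = DMSO vehicle and 100% = positive control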
MPTP swell DR: MPTP inhibition, dose response swelling confirmation | shares compounds with MPTP block | isolated mitochondria swelling, absorbance | IC50, µM | 780 tested, 58% active | AID 651561; in the data active means IC50 below about 20 µM
MPTP cs DR: counter-screen for mitochondrial permeability transition pore inhibitors, dose response | IC50, µM | 780 tested, 49% active | shares compounds with MPTP block | isolated mitochondria counterscreen, fluorescence read-out; in the data active means IC50 below about 80 µM
* hit, by the source's call; . = not tested or not shown. Hits are enriched below; roughly 2.7% of the tested compounds scored in any of these assays.

SMILES	MPTP block	TAG inh	NadD inh	aDG glyco up	Rh123 counter	others
Nc1nc2ccccc2cc1C(=O)NCCCCc1ccccc1	94.5*	.	1.4	3.0	104.4*
COc1cc2nc(N(CCCN(C)C)C(=O)c3ccc(S(=O)(=O)N(C)C4CCCCC4)cc3)sc2cc1OC	2.8	17.5	-3.3	0.2	.
COc1ccc(C2SCCN2C(=S)Nc2cccc(Cl)c2)cc1 (configuration not stated)	95.6*	.	-7.1	0.1	94.0*
Cc1ccc(C)c(Nc2nc3c(S(=O)(=O)c4ccccc4)nnn3c3ccccc23)c1	48.5	.	19.5	-0.4	.
O=C(NNC(=S)Nc1cccc(C(F)(F)F)c1)c1ccc(Cl)cc1Cl	101.0*	.	3.5	-0.2	89.1*
Cc1cc(C)c2sc(N(CCCN(C)C)C(=O)c3ccc(S(=O)(=O)N(C)C4CCCCC4)cc3)nc2c1	77.3*	28.2	4.7	1.1	-11.8
Cc1cc(N=Nc2ccccc2C(=O)O)c(C)c(C)c1O	55.9*	2.0	0.6	0.1	36.2*
CN1CCN(CCC(=O)N2c3ccccc3Sc3ccc(C(F)(F)F)cc32)CC1	0.6	.	-3.7	0.2	.
CCOc1cc(/C=C(\C#N)c2nc3ccccc3[nH]2)ccc1OC(C)C(=O)O (configuration not stated)	0.9	.	-2.2	0.5	.
Cc1cc(N2CCN(C)CC2)ccc1NC(=O)c1cccc(S(=O)(=O)N2CCc3ccccc3C2)c1	92.2*	20.9	8.0	-0.1	-0.6
Cc1ccc(NC(=O)Nc2ccc3c(c2)CCC3)cc1	1.3	-11.8	0.2	0.4	.
O=C1NC[C@@H](CCCCN2CCN(CCC3CCCCC3)C(=O)C2=O)N(Cc2ccccc2)C1=O	-1.4	.	3.3	-0.1	.
O=C(Nc1cccc([N+](=O)[O-])c1)c1cccc(C(=O)Nc2cccc([N+](=O)[O-])c2)c1	19.4	.	22.9	-0.1	.
NC(c1ccccc1)c1csc(Nc2cc(Oc3ccccc3)ncn2)n1 (configuration not stated)	1.9	27.9	5.8	0.8	.
N#CC1C=Cc2ccccc2N1C(=O)c1ccccc1 (configuration not stated)	1.6	-3.3	-0.1	-0.2	.
COc1ccc(C(=O)N2CCCC(c3cc(C(=O)NCc4cccnc4)no3)C2)cc1 (configuration not stated)	0.7	-3.4	2.4	-0.1	.
O=C(Nc1ccc(F)cc1)Nc1cccc(Br)c1	88.9*	-24.6	-5.0	0.3	91.1*
Cc1c(CC(Cl)(Cl)Cl)c2c(n1O)CC(C)(C)CC2=O	72.3*	-12.3	-5.5	0.0	46.6*
CCCCCCCCCC[n+]1cccc2c3ccccc3ccc21	96.4*	31.3	11.9	1.2	97.4*
Cc1cccc(NC(=S)NCCSc2ccc(Cl)cc2)c1	98.4*	-36.1	-0.9	0.2	84.9*
CC(=O)Nc1cccc(C(=O)OCC(=O)NNC(=O)c2ccc([N+](=O)[O-])cc2)c1	-1.1	-14.4	3.2	-0.2	.
C[C@H]1CN([C@@H](C)CO)C(=O)CCCn2nncc2CO[C@@H]1CN(C)Cc1ccccc1	0.8	-6.7	-6.4	0.2	.
O=c1[nH]nc(SCc2nnc(-c3cccc(Cl)c3)o2)n1C1CCCCC1	72.7*	-23.5	-1.2	0.9	33.0*
Nc1cc(=O)[nH]c(SCC(=O)Nc2cc(S(=O)(=O)N3CCCCC3)ccc2Cl)n1	2.0	8.2	0.3	0.1	.
CCCCN(CCCC)CC(O)CN(c1cc([N+](=O)[O-])ccc1OC)S(=O)(=O)c1ccccc1 (configuration not stated)	76.1*	.	-9.4	-0.1	-8.4	MPTP swell DR=>100;MPTP cs DR=57.3*
SMILES	MPTP block	TAG inh	NadD inh	aDG glyco up	Rh123 counter	others
O=C1NC(=O)C2(CCCCC2)N1	1.0	-11.7	-3.5	0.2	.
O=[N+]([O-])c1ccc(O)c(/C=N\N=C2c3ccccc3-c3ccccc32)c1	104.5*	.	9.0	-0.2	92.9*
S=C(Nc1ccccc1)Nc1cccc(Br)c1	90.2*	-0.3	-3.9	0.1	102.4*
O=C(Nc1ccncc1)c1ccc(Cl)c(S(=O)(=O)N2CCc3ccccc32)c1	57.7*	-17.0	3.6	3.3	91.3*
COc1ccc(-c2nnc(-c3cc4ccccc4oc3=O)o2)cc1	0.5	.	3.5	-0.1	.
CCCCCCn1c(=O)n2n(c1=O)C[C@]1(OC(=O)Nc3c(C)noc3C)CN(S(=O)(=O)c3ccc(C)cc3)C[C@]1(O)C2	0.4	-6.6	1.1	0.0	.
N#CCn1c(Cc2ccccc2)nc2ccccc2c1=O	-0.4	-14.2	-2.4	0.0	.
CCN(CC)c1cc2c(c3c1ccn3C)C1CCC2C1 (configuration not stated)	1.3	.	-7.1	0.1	.
O=C1/C(=C/c2cccc(Br)c2)SC(=S)N1/N=C/c1cc([N+](=O)[O-])ccc1O	60.8*	0.8	3.3	-0.1	12.4	MPTP swell DR=15.3*;MPTP cs DR=<2.5*
Cc1ccc(N(CC(=O)N/N=C/c2cc(C)n(-c3ccccc3)c2C)S(C)(=O)=O)c(C)c1	-0.6	-12.4	16.4	0.2	.
O=C(CN(C(=O)c1ccccc1Cl)C1CCCCC1)Nc1ccc(Cl)c([N+](=O)[O-])c1	87.9*	-64.6	20.1	1.1	79.7*
CCOC(=O)[C@@H]1[C@H]2COc3ccccc3[C@H]2N2C(=O)N(c3cccc(Cl)c3)C(=O)[C@@]12C	0.1	19.1	2.0	-0.2	.
COC(=O)c1sc(NC(=S)NC(=O)c2cccc(Br)c2)nc1C	89.5*	-1.8	3.2	0.0	49.2*
CCOc1cc2[nH]c(=S)n(Cc3ccc(C(=O)O)cc3)c(=O)c2cc1OCC	1.7	.	-2.4	0.1	.
Cc1c(C(=O)Nc2cccc([N+](=O)[O-])c2)csc1-c1ccccc1	84.6*	.	-4.0	3.1	89.0*
CC(=O)c1cccc(NC(=S)NCCCCc2ccccc2)c1	67.8*	.	-1.3	0.2	80.6*
C/C(=N\NC(=O)c1nnn(-c2nonc2N)c1CN1CCCCC1)c1ccccc1O	1.0	.	2.3	0.2	.
N#C/C(=C\c1cccn1S(=O)(=O)c1cccc(C#N)c1)S(=O)(=O)c1ccc(F)cc1	2.1	-6.8	-4.7	-0.1	.
Clc1ccc(/C=C/c2nc3ccccc3[nH]2)c(Cl)c1	86.2*	.	-25.4	0.3	79.4*
CCCCNC(=O)C1(C)CCC(=O)N1C1CC1 (configuration not stated)	-0.3	.	-2.6	0.0	.
CC(=O)N1CCN(c2ccc(NC(=S)NC(=O)COc3ccc(C(C)(C)C)cc3)cc2)CC1	88.2*	.	-6.2	0.5	87.8*
CN1CCN(c2cc(-c3cccc(C(=O)O)c3)nc3ccnn23)CC1	-1.4	17.8	-6.7	0.0	.
O=C(NC(NC(=S)Nc1cccc(Cl)c1)C(Cl)(Cl)Cl)OCc1ccccc1 (configuration not stated)	91.1*	.	12.7	1.9	76.3*
